# PubChem BioAssay AID485346 (Sanford-Burnham Center for Chemical Genomics, 2010)
# About 10,000 (3%) of roughly 330,000 compounds were called active. What follows is part of a selection rich in actives, with near analogues and random picks from the rest. Unmarked numbers belong to inactive results.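 How the source made its calls: active means inhibition of at least 50% at 8 µM in the primary screen; inactive means the rest.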
# Biological target: Protein Mdm4 (Homo sapiens) + E3 ubiquitin-protein ligase Mdm2 (Homo sapiens) (UniProt O15151+Q00987)
# Test: inhibitors of human Mdm2-MdmX association, primary screen, cell-based, luminescence, split luciferase, SaOS-2, uHTS (AID 485346)
# Details: SaOS-2 split-luciferase Mdm2/MdmX complementation, at 8 µM, active compounds read high
# Protein Mdm4 (Homo sapiens) + E3 ubiquitin-protein ligase Mdm2 (Homo sapiens), sequence (O15151 whole entry, looked up): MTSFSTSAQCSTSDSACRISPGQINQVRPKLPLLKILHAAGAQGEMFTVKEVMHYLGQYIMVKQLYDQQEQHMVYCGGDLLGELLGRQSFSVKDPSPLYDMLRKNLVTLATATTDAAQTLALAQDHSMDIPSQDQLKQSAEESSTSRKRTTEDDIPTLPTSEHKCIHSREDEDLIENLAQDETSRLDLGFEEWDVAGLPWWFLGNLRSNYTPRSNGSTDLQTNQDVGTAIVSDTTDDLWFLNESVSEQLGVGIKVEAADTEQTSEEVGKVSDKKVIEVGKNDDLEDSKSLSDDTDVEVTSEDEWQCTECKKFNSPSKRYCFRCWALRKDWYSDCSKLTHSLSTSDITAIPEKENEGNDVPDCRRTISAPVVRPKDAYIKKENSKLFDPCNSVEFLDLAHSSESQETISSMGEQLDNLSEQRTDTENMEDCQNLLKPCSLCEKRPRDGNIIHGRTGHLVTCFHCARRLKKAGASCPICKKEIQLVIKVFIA
# Protein Mdm4 (Homo sapiens) + E3 ubiquitin-protein ligase Mdm2 (Homo sapiens), sequence (Q00987 whole entry, looked up): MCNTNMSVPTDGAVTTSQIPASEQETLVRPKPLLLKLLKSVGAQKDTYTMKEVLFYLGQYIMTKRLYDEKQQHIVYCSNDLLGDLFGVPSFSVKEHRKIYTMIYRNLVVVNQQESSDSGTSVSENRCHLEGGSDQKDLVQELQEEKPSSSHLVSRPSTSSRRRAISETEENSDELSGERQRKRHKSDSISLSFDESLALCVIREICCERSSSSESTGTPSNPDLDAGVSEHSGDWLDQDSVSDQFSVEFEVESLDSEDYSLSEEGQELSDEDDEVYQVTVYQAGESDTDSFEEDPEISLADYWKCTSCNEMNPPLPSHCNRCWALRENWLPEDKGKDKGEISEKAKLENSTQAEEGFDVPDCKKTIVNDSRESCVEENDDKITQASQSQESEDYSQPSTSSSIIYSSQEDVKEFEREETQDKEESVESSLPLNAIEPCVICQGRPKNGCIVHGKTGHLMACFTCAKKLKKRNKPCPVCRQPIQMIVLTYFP
row,Compound,inhibition
1,CCOc1ccc(N/C=C/C(=O)c2ccccc2)cc1,-143%
2,CC1CCC(N2CC(=O)N(Cc3ccc4c(c3)OCO4)C(c3ccc(F)cc3)C2=O)CC1 (stereo unspecified),-7.03%
3,O=C(C1CCC(=O)N(C2CC2)C1)N1CCN(c2ccc(Cl)cc2)CC1 (stereo unspecified),-4.59%
4,COc1ccccc1NC(=O)CCC(=O)OC(C)C(=O)c1ccccc1 (stereo unspecified),-23.8%
5,Cc1nc(-c2ccccc2)cn2c1nc1ccccc12,14.8%
6,CCOC(=O)CC1C(=O)NCCN1c1nc2c(C)cccn2c(=O)c1/C=C1\SC(=S)N(C(C)CC)C1=O (stereo unspecified),59% (active)
7,CCCCn1c(N)c(N(CCOC)C(=O)CSCC(=O)Nc2cccc(C)c2)c(=O)[nH]c1=O,-8.54%
8,CCC(CC)c1nnc(NC(=O)c2nn(C)c(=O)c3ccccc23)s1,-51.8%
9,COc1cc(C(=O)NCc2nnc(SCC(=O)Nc3nc4ccc(C)cc4s3)o2)cc(OC)c1OC,53.5% (active)
10,CN(c1ccc2nc3ccccc3c(=O)n2n1)C1CCCCC1,90.5% (active)
11,O=C(Nc1ccc(Cl)cc1)Nc1ccc(C(=O)N2CCOCC2)cc1,9.36%
12,O=C(COC(=O)/C=C/c1ccc(Br)o1)Nc1cccc(S(=O)(=O)N2CCOCC2)c1,26.4%
13,O=C(c1ccc2c(c1)OCO2)N1CCOCC1,3.71%
14,COC(=O)c1sc(-c2ccc(C(C)(C)C)cc2)cc1NC(=O)/C=C/C(=O)O,59.5% (active)
15,CC(C)(C)Nc1nc(-c2ccccn2)nc2ccccc12,87.5% (active)
16,O=C(NN1CCOCC1)c1cccc(F)c1,6.11%
17,CCOCCn1c(-c2ccccc2)nc2ccccc21,21.2%
18,Cc1cc(C)c2[nH]c(=O)c(CN(Cc3ccccc3)C(=S)NCCCN(C)C)cc2c1,90.9% (active)
19,O=C(CN1CCN(c2ccc(F)cc2)CC1)Nc1ccccc1,0.1%
20,CSc1nc2c(c(=O)[nH]1)C(c1cccc(Cl)c1Cl)CC(=O)N2 (stereo unspecified),-2.71%
21,COc1ccc(S(=O)(=O)N2CCCC2CNC(=O)C(=O)NC2CC2)cc1 (stereo unspecified),5.26%

row,Compound,inhibition
1,C/C(=N\NC(=O)c1cc(-c2ccc(O)cc2)nc2ccccc12)c1cccnc1,-9.48%
2,CCOC(=O)/C(C#N)=C\c1c(C)cc(C)c(COC(C)=O)c1C,14.2%
3,O=C(NCCC1=CCCCC1)c1ccc(-n2cncn2)cc1,-91.1%
4,COc1ccc(Br)cc1CN(C)C(=O)C1CC(=O)N(C2CCCC2)C1 (stereo unspecified),9.72%
5,O=C(NCc1ccccc1Cl)C(=O)NCC1CCCN1S(=O)(=O)c1cccs1 (stereo unspecified),2.29%
6,CCOc1cccc(C(=O)Nc2nnc(-c3cccs3)s2)c1,-36.4%
7,CC1CC(=S)Nc2ccccc2N1Cc1ccccc1 (stereo unspecified),18.7%
8,O=C(/C=C/c1ccc(Cl)cc1)Nc1ccc(S(=O)(=O)Nc2ncccn2)cc1,0.48%
9,CO[C@@H]1[C@@H](OC(N)=O)[C@@H](O)C(Oc2ccc3c(O)c(NC(=O)c4ccc(O)c(CC=C(C)C)c4)c(=O)oc3c2C)OC1(C)C (stereo partly specified),20.1%
10,CCCn1c(O)c(CN2CCCC(C)C2)c(C)c(C#N)c1=O (stereo unspecified),-48.3%
11,COc1ccc(CC(=O)N/N=C(\C)c2ccccn2)cc1,56.7% (active)
12,Cc1ccc(C(C)C)cc1OCC(=O)Nc1ccccc1N1CCCC1,28.7%
13,CN(C(=O)CSc1cccc[n+]1[O-])C1CCCCC1,20.9%
14,COC(=O)CCC(=O)N1CCCC(CO)(Cc2ccccc2)C1 (stereo unspecified),-73.8%
15,COc1ccc(COC(=O)NC(C(=O)O)c2ccccc2)cc1 (stereo unspecified),7.43%
16,Cc1ccc(C(=O)Nc2nnc(-c3ccncc3)s2)o1,-5.65%
17,O=C(N[C@@H](Cc1c[nH]c2ccccc12)C(=O)O)OCC1c2ccccc2-c2ccccc21,-20.2%
18,CN(c1ccccc1)S(=O)(=O)c1ccc(C(=O)N2CCN(c3ccccc3Cl)CC2)cc1,28.8%
19,CCC(NC(=O)c1cc(COc2ccc(F)c(F)c2)on1)c1ccncc1 (stereo unspecified),5.8%
20,CCNC(=O)c1c(O)c2cccc3c2n(c1=O)CC3,80.5% (active)
21,O=C(Nc1ccc(N2C(=O)c3cccc4cccc(c34)C2=O)cc1)c1ccc(N2CCCCC2)c([N+](=O)[O-])c1,-6.66%

row,Compound,inhibition
1,COc1ccc2sc(-c3ccccc3OC)c(-c3ccc(OCCN4CCCC4)cc3)c2c1,73.2% (active)
2,CCOC(=O)C1(CCOc2ccccc2)CCN(Cc2cc(OC)c(O)cc2Cl)CC1,28.9%
3,CC(=O)N(Cc1cc(=O)[nH]c2ccccc12)c1ccc(C)cc1C,15.3%
4,O=C(CNc1ccccc1N1CCCC1=O)Nc1cc(Cl)ccc1-n1cncn1,0.059%
5,C=CCn1c(=S)[nH]c2scc(-c3ccco3)c2c1=O,-19.1%
6,COc1ccc(C2c3[nH]c4ccccc4c3C[C@H]3C(=O)N(CC(C)C)CC(=O)N23)c(OC)c1 (stereo partly specified),13.6%
7,O=C(Cn1c2[n+](c3ccc(C(F)(F)F)cc31)CCCCC2)Nc1c(F)cccc1F,13%
8,C=C(C)COc1ccc(-c2n[nH]c(C)c2-c2ccccc2)c(O)c1,53.7% (active)
9,CCN(C(=O)COC(=O)CCOc1cccc(C)c1)c1c(N)n(Cc2ccccc2)c(=O)[nH]c1=O,-15.7%
10,Cc1ccc(/C=C2\SC(=S)N(CCC(=O)Nc3ccc(O)cc3)C2=O)cc1,20.5%
11,Cc1nc(/N=C(\N)NC(=O)NC2CCCCC2)nc2ccccc12,53% (active)
12,COCCN(C(=O)CC1CCCCC1)c1c(N)n(CC(C)C)c(=O)[nH]c1=O,13.6%
13,C#CCOCCOCCOCCNc1nc(N2CCN(C(=O)CCCCCCCCCCNC(=O)Cn3cc(CCCCCN)nn3)CC2)nc(N2CCN(C(=O)CCCCCCCCCCNC(=O)[C@H](CO)n3cc(CCCSC)nn3)CC2)n1,11.3%
14,Cc1ccc2nc(-c3ccncc3)cc(C(=O)Nc3ccc4c(c3)OCCO4)c2c1,60.7% (active)
15,COc1ccc(N2CCC(CNC(=S)Nc3c(C)cccc3C)C2)cc1 (stereo unspecified),0.075%
16,COc1ccc(-c2cc(C(=O)N(C)Cc3ccc(OC)c(OC)c3OC)c3ccccc3n2)cc1OC,63.2% (active)
17,COc1ccc([C@H]2CC(=O)C=C(c3ccc(OC(F)(F)F)cc3)C2)cc1OC,-6.36%
18,Cc1[nH]c(C)c(S(=O)(=O)N2CCC(C)CC2)c1C(=O)N1CCCC1,-8.55%
19,COc1ccc(N(C)C(=O)CCS(=O)(=O)c2cccc3nsnc23)cc1,-8.48%
